40 compounds from PubChem BioAssay (NCATS) can be followed below.

Each structure is given as a SMILES string. Unmarked numbers belong to inactive results. Calls come from the whole dose curve; as a rule, active = well fitted curve in the direction sought with a large enough effect; inconclusive = small, poorly fitted or top-dose-only effect, or another doubt; inactive = no such curve, though single readings can be large or run the other way.

The assay in a line: Cellular Toxicity (caspase-3) MRC-5 (AID 659). The settings on record: MRC-5 cells, luminescence, normalized: DMSO 0%, 10 µM staurosporine 100%; series mostly up to 91.7 µM; caspase-3 activation: at the top concentration. The text has this: NIH Chemical Genomics Center [NCGC]
NIH Molecular Libraries Screening Centers Network [MLSCN]
National Institutes of Environmental Health Sciences [NIEHS]
National Toxicology Program [NTP]
We have developed a 1536-well cell-based assay for quantitative high throughput screening (qHTS) against a number of cell lines to determine in vitro caspase 3/7 activity of small molecules. This particular assay uses the MRC-5 cell line which is derived from human normal lung fibroblasts.
NCGC Assay Protocol Summary:
The Caspase-Glo 3/7 assay (Promega) is a homogeneous method to measure caspase-3 and caspase-7 activities in cultured cells. The quantitation of caspase 3/7 activity is based on the cleavage of a peptide-aminoluciferin substrate. After caspase cleaves the substrate the free aminoluciferin is liberated and serves as the substrate of luciferase, which generates the light. The luminescent signal is proportional to amount of caspase 3/7 activity present.
Using the Caspase-Glo 3/7 assay, the amount of caspase 3/7 activity was measured in the MRC-5 line with complete culture medium following compound treatment for 16 hours. The assay was performed in opaque white 1536-well plates. In the screen, tamoxifen and staurosporine were used as positive controls. Library compounds were measured for their ability to cause the activation of caspase 3/7 in the cell line, as reflected by an increase in luminescence signal, in a concentration-dependent manner. Data were normalized to the controls for basal activity (DMSO only) and 100% stimulation (10 uM staurosporine). AC50 values were determined from concentration-response data modeled with the standard Hill equation.
qHTS protocol for caspase 3/7 assay in MRC-5 cells
[Step] [Parameter] [Value] [Description]
1. Reagent; 5 uL; 1500 MRC-5 cells/well
2. Time; 5 hr; 37 °C incubation
4. Controls; 23 nL; Tamoxifen 0.23 uM to 100 uM & staurosporine 1.4 pM to 100 uM
5. Time; 16 hr; 37 °C incubation
6. Reagent; 5 uL; Caspase-Glo 3/7 reagent
7. Time; 1 hr; Room Temperature
8. Detection; Luminescence; Viewlux plate reader
Keywords: caspase 3/7, apoptosis, MRC-5 cell line, luminescence, NTPHTS, NTPHTS_NCGC, NIEHS, EPA, DSSTox, MLSMR, MLSCN, NIH Roadmap, qHTS, NCGC
On to `Nc1cnn([C@@H]2O[C@H](CO)[C@@H](O)[C@H]2O)c(=O)n1`, for which the “caspase-3 activation” value is 1.37%.
On to `CCCCCCc1ccc(-c2ccc(C#N)cc2)cc1`, for which the “caspase-3 activation” value was -0.59%.
Regarding `CCCCCCCC/C=C\CCCCCCCC(=O)N(CCO)CCO`, the “caspase-3 activation” value is 3.93%.
Under `C=C(C#N)C(=O)OCC` stands -1.1%; under `Nc1cc(C(=O)O)c(O)c(S(=O)(=O)O)c1`, 1.29%; under `CCN(CC)c1ccc(N)cc1`, 11.6%.
Next, `CC(C)(C)C(=O)C1C(=O)c2ccccc2C1=O`: 2.66%; `Oc1ccc(O)c2c(O)cccc12`: -0.533%.
Next, `Cc1c2ccccc2c(C)c2c1ccc1ccccc12`: 0.113%; `Cc1ccc(N)cc1[N+](=O)[O-]`: -0.45%.
In the case of `C=C1CC[C@H](O)C/C1=C/C=C1\CCC[C@]2(C)[C@@H]([C@H](C)CCCC(C)C)CC[C@@H]12`, the “caspase-3 activation” value was 5.51%.
On to `O=[N+]([O-])c1cc(Cl)c(Cl)c(Cl)c1Cl`, for which the “caspase-3 activation” value is -2.78%.
Under `O=CC(=O)c1ccccc1` stands 3.79%; under `CCCCNCC`, 0.516%; under `OCC(CBr)(CBr)CBr`, 0.0228%.
For the compound `Cc1c(N)cccc1Cl`, the “caspase-3 activation” value was -0.232%.
With `C[Si](C)(C)Cl`, the “caspase-3 activation” value is -0.165%.
For `CC1=C(/C=C/C(C)=C/C=C/C(C)=C/C=O)C(C)(C)CCC1`, the “caspase-3 activation” value was 10%.
In the case of `Nc1ccc(N=Nc2ccccc2)c(N)c1`, the “caspase-3 activation” value was -7.75%.
Under `Cc1cc(-c2ccc(N=Nc3cc(S(=O)(=O)O)c4ccccc4c3N)c(C)c2)ccc1N=Nc1cc(S(=O)(=O)O)c2ccccc2c1N` stands -2.78%.
Under `COc1ccc(C)cc1N` stands 0.0106%.
Turning to `CCOc1ccc2nc(N)sc2c1`, the “caspase-3 activation” value is -0.217%.
Turning to `O=C1c2ccccc2C(=O)C1(O)O`, the “caspase-3 activation” value was 2.64%.
In the case of `NC(=O)Nc1nc2ccccc2[nH]1`, the “caspase-3 activation” value is 0.898%.
Next, `Nc1ccc(N)c(Cl)c1`: 3.29%.
For the compound `Cc1cc(=O)oc2cc(O)cc(O)c12`, the “caspase-3 activation” value was -2.48%.
Next, `C=CC(C)(O)CCCC(C)CCCC(C)CCCC(C)C` (stereo not given): 0.199%; `OCC(CO)(CBr)CBr`: 0.915%; `CN(C)c1ccc(Cc2ccc(N(C)C)cc2)cc1`: 2.42%.
Turning to `C/C=C1/C(=O)C[C@H]2[C@@H]3CCC4=CC(=O)CC[C@]4(C)[C@H]3CC[C@]12C`, the “caspase-3 activation” value is 5.11%.
On to `CCCCC(CC)COC(=O)COc1ccc(Cl)cc1Cl` (stereo not given), for which the “caspase-3 activation” value was -0.968%.
Next, `CC(/C=C/C=C(C)/C=C/C(=O)O)=C\C=C\C=C(C)\C=C\C=C(C)\C=C\C(=O)O`: -2.78%; `O=C(OCC1CO1)C1CCCCC1C(=O)OCC1CO1` (stereo not given): 2.98%; `c1ccc2ncccc2c1`: -0.825%.
On to `C=Cc1cccc(C)c1`, for which the “caspase-3 activation” value was 0.507%.
With `C1CCCNCC1`, the “caspase-3 activation” value is -1.12%.
For `c1ccc(COCc2ccccc2)cc1`, the “caspase-3 activation” value was -2.74%.
Under `CC(=O)OCc1ccc2c(c1)OCO2` stands 1.27%.
Under `Oc1cc(Cl)cc(Cl)c1Cl` stands -2.46%; under `O=Nc1ccc(Nc2ccccc2)cc1`, 1.43%.
